# Compounds without any hit were thinned out: in the full panel of roughly 83,000, 20% have a hit.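 Cells were grown in 96-well plates and exposed to the test compound at a single concentration for 48 hours; results are reported as percent growth, with values below 10 considered active.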 Values without a mark were called inactive. Calls of active or inactive are those of the source.
# Test system: ACHN renal
# Experiment: NCI-60 one-dose screen, 48 h (100 = growth as untreated, 0 = no growth, -100 = all killed)
# Conditions: 10 µM unless noted
# Description: Growth inhibition of the ACHN human tumor cell line is measured as a screen for anti-cancer activity. Cells are grown in 96 well plates and exposed to the test compound for 48 hours. Compounds are tested at a single concentration, which is 10^-5 M for most compounds. The reported endpoint is percent growth (GI% or GIPRCNT), where numbers from 0 - 100% represent growth inhibition, and numbers from -100% - 0 represent cell death. For example, a value of 40 represents 60% growth inhibition. A value of 0 means no net growth occurred over the course of the experiment. A value of -40 indicates 40% of cells at the beginning of the experiment died by the end of the experiment. A value of -100 means all cells are dead at the end of the experiment.
# NCI-60 Human Tumor Cell Lines Screen was performed using the standard one-dose NCI protocol, which is described in more detail at https://dtp.cancer.gov/discovery_development/nci-60/default.htm.
# Compounds with GIPRCNT values below 10 were considered active. Activity score was based on GIPRCNT using the following formula: […]
# Score is 0 for GIPRCNT values of 100 or above, 50 for GIPRCNT values of 0, and 100 for GIPRCNT values of -100.
row,SMILES,growth
1,O=C(NCCNC(=O)c1cc(S(=O)(=O)NCCc2ccccc2)c(O)c(O)c1O)c1cc(S(=O)(=O)NCCc2ccccc2)c(O)c(O)c1O,68.6%
2,CCCCn1c(-c2ccc(F)cc2)nc2cc(OC)c(OC)cc2c1=O,101%
3,Clc1ccc(-c2nc(Br)cn3ccnc23)cc1,83.4%
4,COc1ccc(C(=O)C(C#N)c2cc(OC)c(OC)c(OC)c2)cc1 (stereo not given),104%
5,Clc1ccccc1Nc1nnc(-c2ccncc2)s1,104%
6,c1ccc(C2=Nc3ccccc3SC2)cc1,95.4%
7,COc1cccc(Cn2c(-c3nonc3NC(C)=O)nc3ccccc32)c1,42.8%
8,COc1ccc(-c2nn(-c3cccc(Cl)c3)cc2/C=C2\C(=N)N(c3ccccc3)N=C2N)cc1,20.7%
9,COc1ccc(C2=Nn3c(nnc3-c3ccc(Cl)cc3N)SC2)cc1,97%
10,CC(=O)OC1Oc2cc(C)c(C)cc2-c2oc(=O)c(-c3ccc(F)cc3)cc21 (stereo not given),89.5%
11,CN1CCN(Cc2ccc(NC(=O)c3cncc(C#Cc4ncc5cnccn45)c3)cc2C(F)(F)F)CC1,30.7%
12,CC1=C(C(=O)Nc2ccc(F)cc2)C(c2ccccc2)C2=C(CC(C)(C)CC2=O)N1 (stereo not given),82.7%
13,CCc1ccc2c(c1)N(CCO)C1=C(C(=O)OC1)C2c1cccc(Br)c1 (stereo not given),47.4%
14,CCCc1n(Cc2ccc3ccccc3c2)c2ccccc2[n+]1Cc1ccc2ccccc2c1,3.74% (active)
15,CCN(C(=O)Nc1cccc2ccccc12)c1ccccc1,99.5%
16,CN1CCN(Cc2ccc(NC(=O)c3cncc(C#Cc4ncc5ccccn45)c3)cc2C(F)(F)F)CC1,13.1%
17,Cc1ccc(C2CC(c3cccs3)=NN2c2ccc(S(N)(=O)=O)cc2)s1 (stereo not given),91.9%
18,COc1ccc(/C(=C\c2ccc3c(c2)OCO3)C(=O)Nc2nc3ccc(F)cc3s2)cc1OC,97.5%
19,C=CCn1c(C)nc2cc(Nc3nc(Nc4ccc5nc(C)n(CC=C)c5c4)nc4ccccc34)ccc21,104%
20,COc1ccc2[nH]c(O)c(/C=c3/ccc4c(c3)N=C(c3ccc(C(F)(F)F)cc3)N=4)c2c1,78%

row,SMILES,growth
1,COc1cc(C(=O)/C=C/c2cn(-c3ccccc3)nc2-c2cccc(Nc3ccnc4cc(Cl)ccc34)c2)cc(OC)c1OC,108%
2,O=C(CCCCCCc1nc2ccc(Br)cc2[nH]1)NO,-36.2% (active)
3,COc1cc(Nc2ccnc3ccc(Br)cc23)cc(OC)c1OC,37.6%
4,O=C(NNC(=S)Nc1ccccc1)c1ccc(Nc2ncnc3c2cnn3-c2cccc(Br)c2)cc1,106%
5,COc1cc(NCCCCC(C)N)c2nccc(C)c2c1 (stereo not given),94%
6,c1ccc2c(Cc3csc4ccccc34)csc2c1,93.1%
7,CCN(CC)CCCNc1cccc2c(C)cc(OC)nc12,91.6%
8,O=NN(CC(=O)NNc1ccccc1)CC(=O)NNc1ccccc1,46.4%
9,O=C(CSc1ccc(Cl)cc1)Nc1ccc(-c2nc3ccccc3s2)c(Cl)c1,54.1%
10,CCSc1ccc([C@@H]2[C@@H](N)C(=O)N2c2cc(OC)c(OC)c(OC)c2)cc1,50.7%
11,CCOc1c(C#N)c2c(N)ncnc2n1C1OC(CO)C(O)C1O (stereo not given),33.9%
12,FC(F)(F)c1ccc(/C=N/Nc2nnc3n2N=C(c2ccc(Cl)cc2)CS3)cc1,28.4%
13,C#CC[C@@H]1C[C@]2(C)[C@H]3CC[C@@H]4[C@H]5C(C(=C)C)CC[C@]5(C(=O)NCCCCN)CC[C@@]4(C)[C@]3(C)CC[C@H]2C(C)(C)[C@H]1OC(C)=O (stereo not given in full),-98.3% (active)
14,FC(F)(F)C1=NNC(c2ccc3ccccc3c2)=NN1,90.1%
15,COc1cc(C2=NOC(c3cc(OC)c(OC)c(OC)c3)C2)ccc1OCCCCOc1cc2c(cc1OC)C(=O)N1CCC[C@H]1C=N2 (stereo not given in full),5.06% (active)
16,CNC(=O)c1cc(Oc2ccc(NC(=O)c3nc(S(C)(=O)=O)n(C)c3-c3ccc(F)cc3)cc2)ccn1,45.8%
17,O=C(/C=C/c1ccccc1)C(Br)C(Br)c1ccccc1 (stereo not given),-65.9% (active)
18,CCN(CC)CCCC(C)Nc1cnc(C(=O)Nc2cccc3ccc(OC)nc23)cn1 (stereo not given),-86.5% (active)
19,C/C(CC(=O)NNc1ccc([N+](=O)[O-])cc1)=N\Nc1ccc([N+](=O)[O-])cc1,47.5%
20,Cc1ccc(NC(=O)c2[nH]c(SCCN(C)C)nc2-c2ccc(F)cc2)cc1C#Cc1cnc2cccnn12,-88% (active)
